Reference: PubChem BioAssay

Test: resazurin metabolic signal in HepG2 cells – cell-based, resazurin fluorescence, 24 h, PK04 Diversity Set, profiling panel (AID 1172); further: test concentration not given here
Conditions: HepG2 viability, higher = more signal
Work on `Cc1cc(C)c(C(O)C2C=CC3C(=O)N(c4ccccc4)C(=O)C3N2Nc2ccccc2)c(C)c1` (stereo not given) yielded a z-score of -0.156.
With `O=C1O[C@H](c2ccccc2)[C@H](c2ccccc2)N2[C@H]1[C@@H](C(=O)N1CCN(c3ncccn3)CC1)[C@]1(C(=O)Nc3ccc(C#CCCO)cc31)[C@H]2c1ccc(OCCO)cc1` the z-score was 0.956.
Compound `O=C1CSC(c2cccc([N+](=O)[O-])c2)N1c1ccccc1` (stereo not given) has a z-score of 0.0598.
For `COC(=O)C(CC#Cc1ccc2c(c1)[C@]1(C(=O)N2)[C@H](c2ccc(O)cc2)N2[C@H](c3ccccc3)[C@H](c3ccccc3)OC(=O)[C@H]2[C@@H]1C(=O)O)C(=O)OC`, the z-score was 0.464.
With `COCCCNC(=O)[C@@]1(Cc2ccccc2I)c2ccccc2C(=O)N(Cc2ccccc2Cl)[C@H]1c1ccc(CO)cc1` the z-score was 1.01.
With `COC(=O)[C@]1(Cc2ccccc2CN=[N+]=[N-])N=C(c2ccc(OCCCO)cc2)O[C@@H]1c1ccccc1` the z-score was -2.08.
In the case of `CN(C)CCCCCCNC(=O)[C@@H]1C[C@@H]2C(=O)NCC(=O)N2[C@@H]1c1ccc(O)cc1`, the z-score is reported as -1.01.
In the case of `COC(=O)c1ccc(OC)c(/C=C\CC(CCc2ccccc2)OC(=O)c2ccncc2)c1` (stereo not given), the z-score is reported as 0.263.
`CCOC(=O)C[C@H]1[C@H](OC(=O)Cc2ccc3c(c2)OCO3)[C@@H](NC(=O)c2ccccc2)c2cc(OCCCO)ccc2N1C(=O)c1ccc2ccccc2n1` showed a z-score of -0.287.
Work on `CCCNC(=O)[C@@]1(Sc2ccc(C)cc2)CC(=O)N(Cc2ccccc2)[C@@H]1c1ccc(CO)cc1I` yielded a z-score of -0.38.
In the case of `CC1(C)[C@@H]2CC(C(O)C3C=CC4C(=O)N(c5ccccc5)C(=O)C4N3Nc3ccccc3F)=C[C@@H]1C2` (stereo not given in full), the z-score is reported as 1.48.
Compound `COc1ccc(C#Cc2ccc3c(c2)[C@]2(C(=O)N3)[C@H](C(N)=O)[C@H]3C(=O)O[C@H](c4ccccc4)[C@H](c4ccccc4)N3[C@@H]2c2ccc(O)cc2)cc1` has a z-score of -0.295.
Compound `COc1ccc([Si](C)(C)[C@@H]2[C@@H](CCO)O[C@]3(C(=O)N(Cc4ccc(N5C(=O)c6ccccc6Oc6ccccc65)cc4)c4ccccc43)[C@H]2C)cc1` has a z-score of 0.0213.
Compound `NC(=O)NCC#Cc1ccc2c(c1)[C@]1(C(=O)N2)[C@H](c2ccc(O)cc2)N2[C@H](c3ccccc3)[C@H](c3ccccc3)OC(=O)[C@H]2[C@@H]1C(=O)NC[C@H](O)c1ccccc1` has a z-score of 0.22.
Compound `CO[C@H]1O[C@H](CO)[C@@H](OC(=O)c2ccc(Br)cc2)[C@@H]2OC(=O)[C@H](Cc3cccc(Br)c3)C/C=C/C[C@@H](Cc3cccc(Br)c3)C(=O)O[C@@H]12` has a z-score of -0.673.
In the case of `CO[C@H]1O[C@H](CO)[C@@H](OC(=O)Nc2cccc(F)c2)[C@H](OC(=O)Nc2ccc3c(c2)OCO3)[C@H]1OC(=O)Nc1ccc2c(c1)OCO2`, the z-score is reported as -0.252.
`CC(C)C[C@H]1NC(=O)[C@H](C)NC(=O)[C@@]23C(=O)N[C@@H](Cc4ccccc4)C2[C@H](C)[C@@]2(C)O[C@H]2C3/C=C/C/C=C\CNC1=O` (stereo not given in full) gave a z-score of -0.594.
`Cc1ccc(C(C)CC(O)C2C=CC3C(=O)N(Cc4ccccc4)C(=O)C3N2n2cnnc2)o1` (stereo not given) showed a z-score of -1.13.
`COCCCNC(=O)[C@@]1(Cc2ccccc2)COC(c2ccc(OCCCO)cc2)=N1` gave a z-score of 0.515.
`O=C1c2ccccc2[C@](Cc2ccccc2I)(C(=O)NC2CC2)[C@H](c2ccc(CO)cc2)N1Cc1ccccc1Cl` showed a z-score of 0.197.
Work on `CCOC(=O)C[C@H]1[C@H](OC(=O)Cc2ccc3c(c2)OCO3)[C@@H](NC(=O)c2ccccc2)c2cc(OCCCO)ccc2N1C(=O)c1ccccc1` yielded a z-score of -0.688.
For `CCOC(=O)C1=CC[C@@H](c2ccc(N(CC)CC)cc2)N(S(=O)(=O)c2ccc(C)cc2)[C@H]1c1ccc([N+](=O)[O-])cc1`, the z-score was -0.407.
Compound `COC(=O)C(CC#Cc1ccc2c(c1)[C@]1(C(=O)N2)[C@H](C(=O)N2CCc3cc(OC)c(OC)cc3C2)[C@H]2C(=O)O[C@H](c3ccccc3)[C@H](c3ccccc3)N2[C@@H]1c1ccc(OCCO)cc1)C(=O)OC` has a z-score of -0.0956.
Work on `CC(C)N1C(=O)c2ccccc2[C@](C)(C(=O)O)[C@@H]1c1ccc(CO)cc1` yielded a z-score of 0.536.
`C=CCC(OC(C)=O)[C@@H]1[C@@H](N(Cc2ccc(-c3ccccc3)cc2)C(=O)c2cccc3ccccc23)c2cc(OCCCO)ccc2N1C(=O)c1ccc2ccccc2n1` (stereo not given in full) gave a z-score of -0.253.
Work on `[N-]=[N+]=Nc1ccccc1[C@H]1OC(c2ccc(OCCCO)cc2)=N[C@@]1(Cc1ccccc1)C(=O)NCc1ccccc1` yielded a z-score of -0.171.
Work on `COCCCNC(=O)[C@]1(CCS(=O)(=O)c2ccccc2)N=C(c2ccc(OCCCO)cc2)O[C@@H]1c1ccccc1` yielded a z-score of 0.484.
Compound `NC(=O)NCC#Cc1ccc2c(c1)[C@]1(C(=O)N2)[C@H](c2ccc(OCCO)cc2)N2[C@H](c3ccccc3)[C@H](c3ccccc3)OC(=O)[C@H]2[C@@H]1C(=O)N1CCCCCCC1` has a z-score of 0.314.
In the case of `O=C1C[C@@](C(=O)O)(c2ccc([N+](=O)[O-])cc2)[C@@H](c2ccc(CO)cc2)N1CC12CC3CC(CC(C3)C1)C2`, the z-score is reported as -0.246.
Work on `O=C1C[C@@](C(=O)NCc2ccccc2)(c2ccc([N+](=O)[O-])cc2)[C@@H](c2ccc(CO)cc2I)N1C1CCCCC1` yielded a z-score of -0.327.
Compound `COc1cccc(C[C@H]2C[C@@H](CO[Si](C(C)C)(C(C)C)C(C)C)N3C(=O)[C@]4(C(C)=O)O[C@]23[C@H]2C(=O)N(C)C(=O)[C@H]24)c1` has a z-score of -1.03.
`COCC(=C=CC[C@@H](O)c1ccccc1OCCO)C[C@@H](O)COCc1ccccc1` gave a z-score of 0.905.
Compound `COC(=O)C(CC#Cc1ccc2c(c1)[C@]1(C(=O)N2)[C@H](C(=O)N2CCc3cc(OC)c(OC)cc3C2)[C@H]2C(=O)O[C@H](c3ccccc3)[C@H](c3ccccc3)N2[C@@H]1c1ccc(O)cc1)C(=O)OC` has a z-score of -0.555.
`CN1C(=O)C2C=CC(C(O)COCc3ccccc3)N(Nc3ccccc3)C2C1=O` (stereo not given) gave a z-score of 0.425.
With `Cc1ccccc1C(O)C1C=CC2C(=O)N(Cc3ccccc3)C(=O)C2N1n1cnnc1` (stereo not given) the z-score was 1.09.
